Each compound was assayed against PEG-3 (UniProt Q6IN02) (assay: Peg3 promoter luciferase inhibitors, potency, dose response, cell-based, HeLa, CREF/GAPDH counter-screen panel (AID 624167)). Details: CREF/GAPDH counter-screens; HeLa PEG-Prom luciferase reporter, overnight, run 1, dose range 1, at 100 µM (top of the series) unless noted.
Chain of PEG-3 (Q6IN02 whole entry, looked up): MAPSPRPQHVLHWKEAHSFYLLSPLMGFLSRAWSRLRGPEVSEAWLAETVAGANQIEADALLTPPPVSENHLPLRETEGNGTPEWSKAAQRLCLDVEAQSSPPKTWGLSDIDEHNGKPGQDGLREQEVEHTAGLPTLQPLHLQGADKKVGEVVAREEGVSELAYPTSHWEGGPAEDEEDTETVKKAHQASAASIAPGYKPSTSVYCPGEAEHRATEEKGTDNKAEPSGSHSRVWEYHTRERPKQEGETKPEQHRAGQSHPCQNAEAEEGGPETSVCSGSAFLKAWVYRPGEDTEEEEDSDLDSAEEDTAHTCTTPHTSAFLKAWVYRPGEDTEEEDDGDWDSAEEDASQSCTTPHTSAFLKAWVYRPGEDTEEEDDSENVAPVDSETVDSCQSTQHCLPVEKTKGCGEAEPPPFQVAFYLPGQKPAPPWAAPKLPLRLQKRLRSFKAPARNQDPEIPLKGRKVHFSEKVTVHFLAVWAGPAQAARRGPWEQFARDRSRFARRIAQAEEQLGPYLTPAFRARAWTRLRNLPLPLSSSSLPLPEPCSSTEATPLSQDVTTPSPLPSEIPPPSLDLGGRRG

| SMILES | inhibition [%] |
| --- | --- |
| O=C(NCCc1ccccc1)c1ccc2c(c1)OCO2 | 86.2 |
| COc1ccccc1CNCC(O)Cn1c2ccccc2c2ccccc21 (stereo not given) | 102 |
| CN(C)S(=O)(=O)c1ccc(-c2csc(N/N=C/c3ccc(O)cc3)n2)cc1 | 99.1 |
| CN(C)CC1CCC/C(=C\c2ccc(OC(=O)c3ccc(Cl)cc3)cc2)C1=O (stereo not given) | 97.7 |
| Cc1c(C)c2ccc(OCC(=O)Nc3ccccn3)c(C)c2oc1=O | 99.2 |
| O=C(O)c1ccc(N/N=C/c2ccc3c(c2)OCO3)cc1 | 98 |
| CC1CC(C)C(=O)C(C(CC2CC(=O)NC(=O)C2)OC(=O)CC(=O)c2ccccc2)C1 (stereo not given) | 72.4 |
| CC(=O)NC(c1ccc(Cl)cc1Cl)c1ccc2cccnc2c1O (stereo not given) | 96.5 |
| O=C(O)c1ccc(N/N=C/c2ccc(OC(=O)c3cccc(Cl)c3)cc2)cc1 | 101 |
| CCCC(=O)NC(c1ccc(OC)cc1)c1ccc2cccnc2c1O (stereo not given) | 66.6 |
| CCCCC(=O)NC(c1ccccc1OC)c1ccc2cccnc2c1O (stereo not given) | 67.7 |
| Cc1cc(C(=O)Nc2cccc(C(=O)O)c2)oc1C | 88.1 |
| CN=c1scc(-c2ccccc2F)n1/N=C/c1ccc[nH]1 | 98.7 |
| Cc1nc(-c2ccc(NC(=O)c3ccco3)cc2)cs1 | 98.9 |
| CCCC(=O)NC(c1ccc(C(C)C)cc1)c1ccc2cccnc2c1O (stereo not given) | 95.6 |
| CCCSc1ccc2nc(-c3ccccc3)cn2c1 | 98.4 |
| CC1=NOC(=O)/C1=C\c1ccc(-c2ccccc2Br)o1 | 99.2 |
| Cc1cc(S(=O)(=O)c2ccc(Cl)cc2)nc(S(=O)(=O)c2ccc(Cl)cc2)c1C#N | 99.1 |
| CCC(c1ccc(O)c(O)c1)C(CC)c1ccc(O)c(O)c1 (stereo not given) | 102 |
| O=C(COc1ccc2c(c1)CCC2)Nc1ccccn1 | 98.8 |
| CCOc1cccc(/C=N/NC(=S)Nc2cc(S(=O)(=O)N3CCOCC3)ccc2N2CCOCC2)c1O | 70.7 |

These compounds were tested against PEG-3 (UniProt Q6IN02) in the same assay as above. Details: CREF/GAPDH counter-screens; HeLa PEG-Prom luciferase reporter, overnight, run 2, dose range 1, at 100 µM (top of the series) unless noted.

| SMILES | inhibition |
| --- | --- |
| CCCC(=O)NC(c1ccc(Cl)cc1)c1ccc2cccnc2c1O (stereo not given) | 98.7% |
| O=C(O)c1ccc(N/N=C/c2ccc3nccnc3c2)cc1 | 102% |
| CN=c1sc2c(n1C)C(=O)c1ccccc1C2=O | 98.9% |
| CCCCCCN1C=C/C(=C\C=C(C#N)C#N)c2ccccc21 | 78.7% |
| Oc1c(I)cc(Cl)c2cccnc12 | 41.4% |
| COc1ccc(S(=O)(=O)/N=C2\C=C(Nc3ccc(O)cc3)C(=O)c3ccccc32)cc1 | 99.7% |
| COC1CC(C)C(OC)c2cc(O)cc(c2O)NC(=O)C(C)=CC=CC(C)C(OC(N)=O)C(C)=CC(C)C1OC (stereo not given) | 100% |
| CC(=O)NC(c1ccc(Cl)cc1)c1ccc2cccnc2c1O (stereo not given) | 88.3% |
| O=C(Nc1ccc(Cc2ccncc2)cc1)c1ccc([N+](=O)[O-])o1 | 101% |
| COC1=CC(=O)c2c(ccc3ncnc(N)c23)C1=O | 99% |
| NC1=C(Br)C(=O)c2ncccc2C1=O | 101% |
| Cc1ccc(-c2cc3c(N=O)c4ccccc4c-3n[nH]2)cc1 | 86.7% |
| CC(=O)c1ccc(-c2cnc3c(NC=O)cc(-c4ccccc4Oc4ccccc4)cn23)cc1 | 56.6% |
| O=C(N/N=C/c1cc([N+](=O)[O-])ccc1O)c1ccc(COc2ccc3c(c2)CCC3)o1 | 95.1% [run 2, dose range 1, at 25 µM] |
| COC1=C(Br)C(=O)c2ncccc2C1=O | 98.6% |
| CN(C)c1ccc(/C=C/c2ccc3c4ccccc4ccc3[n+]2-c2ccccc2)cc1 | 98.8% |
| O=C(Nc1ccccc1)c1nc[nH]c1C(=O)NCCCCCCNC(=O)c1[nH]cnc1C(=O)Nc1ccccc1 | 24.2% |
| O=C(/C=C/c1ccccc1)Nc1cccc(C(=O)O)c1 | 97.4% |
| O=C(NCCc1ccccc1)c1ccc2c(c1)OCO2 | 97.8% |
| COc1ccccc1CNCC(O)Cn1c2ccccc2c2ccccc21 (stereo not given) | 98.7% |

| SMILES | inhibition |
| --- | --- |
| CN(C)S(=O)(=O)c1ccc(-c2csc(N/N=C/c3ccc(O)cc3)n2)cc1 | 101% |
| CN(C)CC1CCC/C(=C\c2ccc(OC(=O)c3ccc(Cl)cc3)cc2)C1=O (stereo not given) | 99% |
| Cc1c(C)c2ccc(OCC(=O)Nc3ccccn3)c(C)c2oc1=O | 93.2% |
| O=C(O)c1ccc(N/N=C/c2ccc3c(c2)OCO3)cc1 | 102% |
| CC1CC(C)C(=O)C(C(CC2CC(=O)NC(=O)C2)OC(=O)CC(=O)c2ccccc2)C1 (stereo not given) | 85.5% |
| CC(=O)NC(c1ccc(Cl)cc1Cl)c1ccc2cccnc2c1O (stereo not given) | 96.7% |
| O=C(O)c1ccc(N/N=C/c2ccc(OC(=O)c3cccc(Cl)c3)cc2)cc1 | 99.4% |
| CCCC(=O)NC(c1ccc(OC)cc1)c1ccc2cccnc2c1O (stereo not given) | 88.5% |
| CCCCC(=O)NC(c1ccccc1OC)c1ccc2cccnc2c1O (stereo not given) | 68.4% |
| Cc1cc(C(=O)Nc2cccc(C(=O)O)c2)oc1C | 85.8% |
| CN=c1scc(-c2ccccc2F)n1/N=C/c1ccc[nH]1 | 99.8% |
| Cc1nc(-c2ccc(NC(=O)c3ccco3)cc2)cs1 | 99.3% |
| CCCC(=O)NC(c1ccc(C(C)C)cc1)c1ccc2cccnc2c1O (stereo not given) | 82.8% |
| CCCSc1ccc2nc(-c3ccccc3)cn2c1 | 98.8% |
| CC1=NOC(=O)/C1=C\c1ccc(-c2ccccc2Br)o1 | 98.5% |
| Cc1cc(S(=O)(=O)c2ccc(Cl)cc2)nc(S(=O)(=O)c2ccc(Cl)cc2)c1C#N | 101% |
| CCC(c1ccc(O)c(O)c1)C(CC)c1ccc(O)c(O)c1 (stereo not given) | 101% |
| O=C(COc1ccc2c(c1)CCC2)Nc1ccccn1 | 94.2% |
| CCOc1cccc(/C=N/NC(=S)Nc2cc(S(=O)(=O)N3CCOCC3)ccc2N2CCOCC2)c1O | 50.5% |

— PubChem BioAssay
